Experimental data taken from PubChem BioAssay (NCATS).
Values joined by “and” are separate entries in the source; they are usually repeats but may differ in a detail not shown here. Equal values may be shown once. Inconclusive results are not listed. Active and inactive are the calls of the source. Calls follow the shape of the dose curve; as a rule, active = well fitted curve in the direction sought with a large enough effect; inconclusive = small, poorly fitted or top-dose-only effect, or another doubt; inactive = no such curve, though single readings can be large; an effect the other way counts as inactive or inconclusive.

Key:
CRL-7250 = normal cell line; experiment: Cytotoxic Profiling of Annotated Libraries Using Quantitative High-Throughput Screening (AID 1296008); details: Five cell lines viability, CellTiter-Glo ATP luminescence, 48-72 h; max response: hits give low values; also: nearly all actives have a fitted effect of over 60% in size; also: potency is read from the fitted curve at half-maximal effect; as to max response: % is scaled to controls: 0 for no effect and ±100 for the full control effect
Outline: (§1)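 Cells exposed to compounds for 48 or 72 hr at 37 degrees Celsius. Viability read as ATP-coupled luminescence with CellTiter-Glo after 10 min at room temperature.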

HEK293 = experiment: as above; details: Five cell lines viability, CellTiter-Glo ATP luminescence, 48-72 h; max response: hits give low values
Outline: as §1

HaCat = experiment: as above; details: Five cell lines viability, CellTiter-Glo ATP luminescence, 48-72 h; max response: hits give low values
Outline: as §1

KB-3-1 = experiment: as above; details: Five cell lines viability, CellTiter-Glo ATP luminescence, 48-72 h; max response: hits give low values
Outline: as §1

NIH3T3 [1] = experiment: as above; details: Five cell lines viability, CellTiter-Glo ATP luminescence, 48-72 h; max response: hits give low values
Outline: as §1

MCC-13 = experiment: qHTS assay to identify novel small-molecules to repurpose for Merkel cell carcinoma treatment (AID 1296009); details: MCC and control cell lines, CellTiter-Glo viability, 72 h; series mostly up to 46 µM; also: nearly all actives have a fitted effect of over 60% in size; also: potency is read from the fitted curve at half-maximal effect
Outline: (§2)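 Cells were treated for 72 hr at 37 degree celsius with compounds in 8- or 11-point dose response. Viability was read by CellTiter-Glo luminescence, normalized to no-cell (cytotoxicity) and DMSO controls.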

MCC-26 = experiment: as above; details: MCC and control cell lines, CellTiter-Glo viability, 72 h; series mostly up to 46 µM
Outline: as §2

MKL-1 = experiment: as above; details: MCC and control cell lines, CellTiter-Glo viability, 72 h; series mostly up to 46 µM
Outline: as §2

MKL-2 = experiment: as above; details: MCC and control cell lines, CellTiter-Glo viability, 72 h; series mostly up to 46 µM
Outline: as §2

UISO = experiment: as above; details: MCC and control cell lines, CellTiter-Glo viability, 72 h; series mostly up to 46 µM
Outline: as §2

WaGa = experiment: as above; details: MCC and control cell lines, CellTiter-Glo viability, 72 h; series mostly up to 46 µM
Outline: as §2

NIH3T3 [2] = experiment: as above; details: MCC and control cell lines, CellTiter-Glo viability, 72 h; series mostly up to 44.8 µM
Outline: as §2

CASKI = experiment: Primary qHTS to identify gynecologic anti-cancer compounds using libraries of approved drugs and bioactive compounds (AID 1345084); details: Gynecologic cancer cell panel viability, ATPlite luminescence, 48 h; series mostly up to 57.5 µM; also: nearly all actives have a fitted effect of over 55% in size; also: potency is read from the fitted curve at half-maximal effect
Outline: (§3)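 Cytotoxicity screen measuring ATP content by luciferase luminescence. Each compound is applied at five concentrations for 48 h at 37 C with 5% CO2.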

TAB113 = experiment: qHTS profiling for inhibitors of Plasmodium falciparum proliferation (AID 504749);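 also: 0% = DMSO vehicle and full inhibition = artemisinin control; nearly all actives have a fitted effect of over 60% in size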; details: P. falciparum in erythrocytes, SYBR Green DNA, 72 h; series mostly up to 28.7 µM
Outline: (§4)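 P. falciparum-infected erythrocytes (0.3% parasitemia, 2.5% hematocrit) incubated with compound 72 h at 37 C, 5% CO2. Parasite DNA detected by SYBR Green after lysis, overnight at room temperature; normalised to 0.29 uM artemisinin and DMSO.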

TAB165 = experiment: as above; details: P. falciparum in erythrocytes, SYBR Green DNA, 72 h; series mostly up to 28.7 µM
Outline: as §4

C33A = experiment: Primary qHTS to identify gynecologic anti-cancer compounds using libraries of approved drugs and bioactive compounds (AID 1345084); details: Gynecologic cancer cell panel viability, ATPlite luminescence, 48 h; series mostly up to 57.5 µM; also: nearly all actives have a fitted effect of over 55% in size; also: potency is read from the fitted curve at half-maximal effect
Outline: as §3

CAOV3 = experiment: as above; details: Gynecologic cancer cell panel viability, ATPlite luminescence, 48 h; series mostly up to 57.5 µM
Outline: as §3

CC(C)=CCCC(C)=CCCC(C)=CCCC(C)=CCCC(C)=CCCC(C)=CCCC(C)=CCCC(C)=CCCC(C)=CCO
inactive: max response (CRL-7250) 0.939% | max response (HEK293) -3.76% | max response (HaCat) 1.51% | max response (KB-3-1) 4.17% | max response (NIH3T3 [1]) -3.52% | Potency (MCC-13) | Potency (MCC-26) | Potency (MKL-1) | Potency (MKL-2) | Potency (UISO) | Potency (WaGa)

CCCCOCCOc1nc(-c2ccc(C(=O)O)c(F)c2)sc1C
inactive: max response (CRL-7250) -34.6% | max response (HEK293) -11.4% | max response (HaCat) -22% | max response (KB-3-1) -5.21% | max response (NIH3T3 [1]) -20.6% | Potency (MCC-13) | Potency (MCC-26) | Potency (MKL-1) | Potency (MKL-2) | Potency (UISO) | Potency (WaGa)

CCOC(=O)N1c2ccc(C(F)(F)F)cc2[C@@H](N(Cc2cc(C(F)(F)F)cc(C(F)(F)F)c2)C(=O)OC)C[C@H]1CC
active: Potency (CRL-7250) 14.8 µM
inactive: max response (HEK293) -0.609% | max response (HaCat) 3.49% | max response (KB-3-1) 1.68% | outcome (NIH3T3 [1]) | Potency (MCC-13) | Potency (MCC-26) | Potency (MKL-1) | Potency (MKL-2) | Potency (NIH3T3 [2]) | Potency (UISO) | Potency (WaGa)

Nc1ncnc2c1c(-c1cccc(OCc3ccccc3)c1)cn2C1CC(CN2CCC2)C1 (stereo not drawn)
active: Potency (HEK293) 26.4 µM and 8.2 µM | Potency (KB-3-1) 23.1 µM | Potency (NIH3T3 [1]) 23.5 µM and 4.61 µM | Potency (CASKI) 28.2 µM
inactive: outcome (CRL-7250) | max response (HaCat) 4.36% | Potency (MCC-13) | Potency (MCC-26) | Potency (MKL-1) | Potency (MKL-2) | Potency (WaGa)

Cc1ccc(S(=O)(=O)Nc2nc3ccccc3nc2Nc2ccc3nsnc3c2)cc1
inactive: max response (CRL-7250) -6.76% | max response (HEK293) 4.32% | outcome (KB-3-1) | max response (NIH3T3 [1]) -28.1% | Potency (MCC-13) | Potency (MCC-26) | Potency (MKL-2)
active: Potency (HaCat) 14.4 µM | Potency (MKL-1) 1.82 µM | Potency (UISO) 5.12 µM

CC(C)CN(C[C@@H](O)[C@H](Cc1ccccc1)NC(=O)O[C@H]1CO[C@H]2OCC[C@H]21)S(=O)(=O)c1ccc(N)cc1
inactive: Potency (TAB113) | Potency (TAB165) | max response (CRL-7250) -22% | max response (HEK293) -18.9% | max response (HaCat) -16.8% | outcome (KB-3-1) | outcome (NIH3T3 [1]) | Potency (MCC-13) | Potency (MCC-26) | Potency (NIH3T3 [2]) | Potency (UISO)

OC[C@H]1O[C@@H](O[C@H]2[C@@H](O)[C@@](O)(CO)O[C@@H]2CO)[C@H](O)[C@@H](O)[C@@H]1O
inactive: max response (CRL-7250) -0.0942% | max response (HEK293) -3.28% | max response (HaCat) 1.22% | max response (KB-3-1) -0.101% | max response (NIH3T3 [1]) 2.52% | Potency (MCC-13) | Potency (MCC-26) | Potency (MKL-1) | Potency (MKL-2) | Potency (UISO) | Potency (WaGa)

CCNC(=O)CCCC=CC[C@@H]1[C@H](C=CC(O)CCc2ccccc2)[C@@H](O)C[C@@H]1O (stereo partly drawn)
inactive: max response (CRL-7250) -10.2% | max response (HEK293) -24.5% | max response (HaCat) 4.63% | max response (KB-3-1) 9.82% | max response (NIH3T3 [1]) -1.84% | Potency (MCC-13) | Potency (MCC-26) | Potency (MKL-1) | Potency (UISO) | Potency (WaGa)

CSc1cccc(Nc2ncc3cc(-c4c(Cl)cccc4Cl)c(=O)n(C)c3n2)c1
inactive: max response (HaCat) -17.3% | max response (KB-3-1) 7.1% | Potency (MCC-13) | Potency (MKL-1) | Potency (MKL-2) | Potency (WaGa)
active: Potency (CRL-7250) 0.235 µM | Potency (HEK293) 13.2 µM | Potency (NIH3T3 [1]) 0.332 µM

Cc1cc(C(C)Nc2ccccc2)c2nc(N3CCOCC3)cc(=O)n2c1 (stereo not drawn)
inactive: max response (CRL-7250) -10.1% | max response (HEK293) -5.74% and -23.1% | max response (HaCat) -24% | outcome (KB-3-1) | Potency (MCC-13) | Potency (MCC-26) | Potency (MKL-1) | Potency (MKL-2) | Potency (UISO) | Potency (WaGa) | Potency (C33A) | Potency (CAOV3)
active: Potency (NIH3T3 [1]) 4.61 µM

COc1cc(F)c(C(C)C)cc1-c1ccc(C(F)(F)F)cc1CN1C(=O)O[C@H](c2cc(C(F)(F)F)cc(C(F)(F)F)c2)[C@@H]1C
inactive: outcome (CRL-7250) | max response (HEK293) 0.948% | max response (HaCat) 0.17% | max response (KB-3-1) -11.6% | max response (NIH3T3 [1]) 0.998% | Potency (MCC-13) | Potency (MCC-26) | Potency (MKL-1) | Potency (MKL-2) | Potency (UISO) | Potency (WaGa)

Cc1c(C(=O)Nc2ccc(N3C[C@@H](C)O[C@@H](C)C3)nc2)cccc1-c1ccc(OC(F)(F)F)cc1
active: Potency (HEK293) 5.26 µM | Potency (HaCat) 9.35 µM | Potency (NIH3T3 [1]) 20.9 µM
inactive: max response (CRL-7250) -6.66% | max response (KB-3-1) -8.91% | Potency (MCC-13) | Potency (MCC-26) | Potency (MKL-1) | Potency (MKL-2) | Potency (WaGa) | Potency (C33A) | Potency (CAOV3) | Potency (CASKI)

NC[C@H]1O[C@H](O[C@@H]2[C@@H](O)[C@@H](O[C@H]3O[C@H](CO)[C@@H](O)[C@H](N)[C@@H]3O)[C@H](N)C[C@@H]2N)[C@H](O)[C@@H](O)[C@H]1O
inactive: max response (CRL-7250) -1.7% | max response (HEK293) -2.16% | max response (HaCat) -1.4% | max response (KB-3-1) 4.43% | max response (NIH3T3 [1]) -1.04% | Potency (MCC-13) | Potency (MCC-26) | Potency (MKL-2) | Potency (UISO) | Potency (WaGa)

O=S(=O)(O)c1ccc2cc(N=Nc3cc(S(=O)(=O)O)c4cccnc4c3O)ccc2c1
inactive: max response (CRL-7250) -1.21% | max response (HEK293) -8.8% and -0.547% | max response (HaCat) -5.73% and 2.13% | max response (KB-3-1) -11.7% and -5.81% | max response (NIH3T3 [1]) -3.13% and 2.59% | Potency (MCC-13) | Potency (MCC-26) | Potency (MKL-1) | Potency (MKL-2) | Potency (UISO) | Potency (WaGa) | Potency (C33A) | Potency (CAOV3) | Potency (CASKI)

CC(C)C[C@@H](N)[C@H](O)C(=O)N[C@H](C(=O)N[C@H](C(=O)N[C@@H](CC(=O)O)C(=O)O)C(C)C)C(C)C
inactive: max response (CRL-7250) 3.99% | max response (HEK293) 3.01% | max response (HaCat) 1.98% | max response (KB-3-1) 4.23% | max response (NIH3T3 [1]) 1.99% | Potency (MCC-13) | Potency (MCC-26) | Potency (MKL-1) | Potency (MKL-2) | Potency (UISO) | Potency (WaGa)
